Measurements from the supplement of paper PMC10849652.
The full data set covers some 7,900 targets. This sample favours those with a hit. About 0.6% of all pairs of compound and target were hits.

Assays:
Test in all cases: log2 fold change, soluble protein after heating vs DMSO (PISA); higher = thermal stabilisation; K562 cells, 10 uM, 30 min; active = over 0.2 and 3.5 SD of the protein, either way, in both replicates (recomputed)
[1] = compound: CC[C@@H]1C(=O)N(C)c2cnc(Nc3ccc(C(=O)NC4CCN(C)CC4)cc3OC)nc2N1C1CCCC1
Outline: (§1)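 K562 cells at 2×10^6 cells/mL were given 10 μM compound for 30 min. Aliquots then went through 3 min of heating across 48°C-58°C, were pooled, and were extracted in PBS with 0.5% NP-40 at 4°C, and the supernatant after 21,000xg for 90 min was quantified by TMTpro 16plex LC-MS/MS with channel sums equalised. Thermal stability relative to control samples, from duplicates, is given as log2 fold change.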

volasertib = compound: CC[C@@H]1C(=O)N(C)c2cnc(Nc3ccc(C(=O)N[C@H]4CC[C@H](N5CCN(CC6CC6)CC5)CC4)cc3OC)nc2N1C(C)C [volasertib]
Outline: as §1

[2] = compound: CC[C@H](C)N1C=C(C2=C(C=C(C=C21)C3=CN=C(C=C3)N4CCNCC4)C(=O)NCC5=C(C=C(NC5=O)C)C)C
Outline: as §1

epoxomicin = compound: CC[C@H](C)[C@@H](C(=O)N[C@@H]([C@@H](C)O)C(=O)N[C@@H](CC(C)C)C(=O)[C@]1(CO1)C)NC(=O)[C@H]([C@@H](C)CC)N(C)C(=O)C [epoxomicin]
Outline: as §1

[3] = compound: CCn1c(C(=O)N(C2CC2)C2CC2)cc2c3c(ncn3C)c(Nc3cc(C)n(C)n3)nc21
Outline: as §1

[4] = compound: CCn1cc(-c2ccnc3[nH]c(-c4cccc(CN(C)C)c4)cc23)c(-c2ccc(NC(=O)N(C)C)cc2)n1
Outline: as §1

[5] = compound: CN(C)CC(=O)Nc1ccc2[nH]c(=O)c3ccccc3c2c1
Outline: as §1

rosiglitazone = compound: CN(CCOC1=CC=C(C=C1)C[C@H]2C(=O)NC(=O)S2)C3=CC=CC=N3 (racemic) [rosiglitazone]
Outline: as §1

[6] = compound: CN1C2=C(C3=C1C(=O)N(N=C3)CC4=CC(=CC=C4)N)SC(=C2)S(=O)C
Outline: as §1

[7] = compound: CN1CCC(CNc2ccc3ncc(-c4cccc(OC(F)(F)F)c4)n3n2)CC1
Outline: as §1

Measured: log2 fold change

H1FX (UniProt Q92522)
inactive: [1] 0.166 | volasertib 0.415 | [2] -0.003 | epoxomicin -0.201 | [3] -0.026 | [4] 0.041 | [5] -0.115 | rosiglitazone -0.156 | [6] 0.287 | [7] 0.129

GNAS (UniProt Q5JWF2)
Chain of UniProt Q5JWF2 (Q5JWF2 whole entry, looked up): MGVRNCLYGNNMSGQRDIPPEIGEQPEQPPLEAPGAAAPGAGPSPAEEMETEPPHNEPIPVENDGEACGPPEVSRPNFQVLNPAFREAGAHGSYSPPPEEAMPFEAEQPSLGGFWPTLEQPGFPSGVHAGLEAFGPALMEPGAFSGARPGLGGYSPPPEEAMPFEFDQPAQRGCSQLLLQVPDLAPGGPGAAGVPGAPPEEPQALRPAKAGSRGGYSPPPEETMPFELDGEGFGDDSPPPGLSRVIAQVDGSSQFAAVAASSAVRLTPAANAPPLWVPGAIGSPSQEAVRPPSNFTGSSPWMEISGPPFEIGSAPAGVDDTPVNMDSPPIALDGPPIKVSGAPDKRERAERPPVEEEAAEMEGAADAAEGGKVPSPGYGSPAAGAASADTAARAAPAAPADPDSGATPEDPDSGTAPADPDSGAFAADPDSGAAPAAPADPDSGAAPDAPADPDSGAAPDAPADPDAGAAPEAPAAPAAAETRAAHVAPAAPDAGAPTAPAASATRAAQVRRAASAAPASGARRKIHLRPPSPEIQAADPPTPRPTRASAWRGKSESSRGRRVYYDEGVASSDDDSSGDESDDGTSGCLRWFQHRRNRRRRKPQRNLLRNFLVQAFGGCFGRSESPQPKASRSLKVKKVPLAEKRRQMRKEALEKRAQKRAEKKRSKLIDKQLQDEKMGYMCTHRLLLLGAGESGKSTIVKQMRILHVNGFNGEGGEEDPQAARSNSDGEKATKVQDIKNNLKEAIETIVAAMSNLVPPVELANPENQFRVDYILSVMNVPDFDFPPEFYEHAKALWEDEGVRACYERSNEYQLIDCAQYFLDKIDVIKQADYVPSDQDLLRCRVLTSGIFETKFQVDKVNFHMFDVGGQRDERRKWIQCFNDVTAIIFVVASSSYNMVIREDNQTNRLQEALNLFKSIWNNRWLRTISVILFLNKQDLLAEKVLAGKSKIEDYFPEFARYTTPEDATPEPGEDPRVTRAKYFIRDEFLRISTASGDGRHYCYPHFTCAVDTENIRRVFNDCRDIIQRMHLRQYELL
inactive: [1] 0.125 | volasertib 0.164 | [2] 0.032 | epoxomicin 0.011 | [3] 0.016 | [4] 0 | [5] -0.02 | rosiglitazone 0.006 | [6] -0.03 | [7] 0.057

GATA1 (UniProt P15976)
Chain of UniProt P15976 (P15976 whole entry, looked up): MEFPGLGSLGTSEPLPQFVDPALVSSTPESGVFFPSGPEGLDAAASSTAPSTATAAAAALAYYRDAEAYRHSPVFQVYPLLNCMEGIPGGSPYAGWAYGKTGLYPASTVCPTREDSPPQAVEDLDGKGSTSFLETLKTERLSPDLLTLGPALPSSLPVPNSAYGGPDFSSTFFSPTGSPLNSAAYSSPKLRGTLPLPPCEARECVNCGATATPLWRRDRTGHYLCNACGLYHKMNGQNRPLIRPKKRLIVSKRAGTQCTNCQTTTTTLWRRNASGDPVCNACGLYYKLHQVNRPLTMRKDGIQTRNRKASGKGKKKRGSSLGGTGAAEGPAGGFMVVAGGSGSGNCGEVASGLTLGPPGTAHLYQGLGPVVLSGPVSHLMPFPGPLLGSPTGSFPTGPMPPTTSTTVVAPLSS
inactive: [1] 0.134 | volasertib 0.076 | [2] -0.036 | epoxomicin 0.152 | [3] -0.026 | [4] 0.04 | [5] -0.084 | rosiglitazone -0.021 | [6] 0.046 | [7] 0.119

HDAC2 (UniProt Q92769)
inactive: [1] 0.024 | volasertib -0.051 | [2] 0.026 | epoxomicin -0.049 | [3] -0.049 | [4] -0.001 | [5] -0.003 | rosiglitazone 0 | [6] -0.041 | [7] 0.056

FKBP3 (UniProt Q00688)
inactive: [1] 0.006 | volasertib 0.075 | [2] 0.03 | epoxomicin 0.037 | [3] 0 | [4] -0.001 | [5] 0.001 | rosiglitazone -0.002 | [6] -0.065 | [7] 0.015

HDGFL2 (UniProt Q7Z4V5)
inactive: [1] -0.019 | volasertib 0.014 | [2] -0.043 | epoxomicin 0.012 | [3] -0.006 | [4] 0.015 | [5] -0.011 | rosiglitazone -0.004 | [6] 0.006 | [7] -0.033

GYG1 (UniProt P46976)
Chain of UniProt P46976 (P46976 whole entry, looked up): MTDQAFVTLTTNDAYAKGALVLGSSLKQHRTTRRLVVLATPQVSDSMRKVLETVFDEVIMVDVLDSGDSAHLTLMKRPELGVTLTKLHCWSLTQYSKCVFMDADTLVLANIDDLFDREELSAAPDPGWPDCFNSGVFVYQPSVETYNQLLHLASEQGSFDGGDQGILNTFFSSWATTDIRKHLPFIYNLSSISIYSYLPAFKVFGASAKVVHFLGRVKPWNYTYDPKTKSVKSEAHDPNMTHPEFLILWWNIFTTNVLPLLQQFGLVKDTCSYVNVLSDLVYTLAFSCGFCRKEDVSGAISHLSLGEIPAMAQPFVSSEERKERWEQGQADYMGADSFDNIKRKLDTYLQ
inactive: [1] 0.107 | volasertib 0.338 | [2] 0 | epoxomicin -0.104 | [3] 0.011 | [4] -0.045 | [5] 0.019 | rosiglitazone -0.045 | [6] 0.016 | [7] -0.011

H2AZ1 (UniProt P0C0S5)
Chain of UniProt P0C0S5 (P0C0S5 whole entry, looked up): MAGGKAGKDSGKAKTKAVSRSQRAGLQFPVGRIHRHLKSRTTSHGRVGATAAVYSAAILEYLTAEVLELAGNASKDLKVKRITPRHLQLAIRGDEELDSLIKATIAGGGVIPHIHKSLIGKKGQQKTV
inactive: [1] 0 | volasertib 0.065 | [2] -0.084 | epoxomicin -0.311 | [3] 0.054 | [4] 0.103 | [5] -0.071 | rosiglitazone -0.052 | [6] 0.435 | [7] 0.026

HTATIP2 isoform 3 (UniProt Q9BUP3)
inactive: [1] -0.029 | volasertib -0.168 | [2] 0.035 | epoxomicin 0.008 | [3] 0.02 | [4] -0.013 | [5] 0.009 | rosiglitazone -0.025 | [6] -0.016 | [7] -0.148

GDE1 (UniProt Q9NZC3)
inactive: [1] 0.033 | volasertib 0.053 | [2] -0.092 | epoxomicin -0.046 | [3] 0.002 | [5] -0.049 | rosiglitazone -0.003 | [6] -0.016

HMGN1 (UniProt P05114)
Chain of UniProt P05114 (P05114 whole entry, looked up): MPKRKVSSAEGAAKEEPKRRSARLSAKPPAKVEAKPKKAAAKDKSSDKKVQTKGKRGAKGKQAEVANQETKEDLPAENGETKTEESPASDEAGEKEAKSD
inactive: [1] 0.054 | volasertib 0.141 | [2] -0.044 | epoxomicin -0.008 | [3] 0.063 | [4] 0.045 | [5] -0.094 | rosiglitazone -0.027 | [6] 0.039 | [7] 0.101

FERMT3 (UniProt Q86UX7)
Chain of UniProt Q86UX7 (Q86UX7 whole entry, looked up): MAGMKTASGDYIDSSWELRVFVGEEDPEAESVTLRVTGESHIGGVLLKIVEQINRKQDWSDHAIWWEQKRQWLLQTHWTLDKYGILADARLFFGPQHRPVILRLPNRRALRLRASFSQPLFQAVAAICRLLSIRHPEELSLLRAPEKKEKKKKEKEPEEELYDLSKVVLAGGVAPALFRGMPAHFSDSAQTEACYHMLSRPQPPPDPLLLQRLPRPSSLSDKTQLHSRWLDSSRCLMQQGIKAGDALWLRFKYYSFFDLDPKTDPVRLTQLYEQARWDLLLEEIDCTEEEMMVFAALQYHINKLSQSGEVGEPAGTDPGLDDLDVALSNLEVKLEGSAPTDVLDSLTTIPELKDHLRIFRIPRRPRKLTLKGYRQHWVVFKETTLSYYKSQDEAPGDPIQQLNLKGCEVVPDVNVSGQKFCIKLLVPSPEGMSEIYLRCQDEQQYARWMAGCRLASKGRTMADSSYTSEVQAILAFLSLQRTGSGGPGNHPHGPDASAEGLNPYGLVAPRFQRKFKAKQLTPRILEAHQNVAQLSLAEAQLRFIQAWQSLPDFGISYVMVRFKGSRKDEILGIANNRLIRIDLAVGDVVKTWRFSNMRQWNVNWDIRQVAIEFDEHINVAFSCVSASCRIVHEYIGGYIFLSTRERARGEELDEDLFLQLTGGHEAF
active: volasertib -0.262
inactive: [1] -0.07 | [2] 0.053 | epoxomicin 0.019 | [3] -0.018 | [4] -0.04 | [5] 0.045 | rosiglitazone 0.059 | [6] -0.021 | [7] -0.149

HPCAL1 (UniProt P37235)
inactive: [1] -0.076 | volasertib -0.065 | [2] -0.028 | epoxomicin 0.048 | [3] 0.003 | [4] 0.039 | [5] 0.019 | rosiglitazone 0.005 | [6] -0.029 | [7] -0.032

HDAC7 isoform 5 (UniProt Q8WUI4)
Chain of UniProt Q8WUI4 (Q8WUI4 whole entry, looked up): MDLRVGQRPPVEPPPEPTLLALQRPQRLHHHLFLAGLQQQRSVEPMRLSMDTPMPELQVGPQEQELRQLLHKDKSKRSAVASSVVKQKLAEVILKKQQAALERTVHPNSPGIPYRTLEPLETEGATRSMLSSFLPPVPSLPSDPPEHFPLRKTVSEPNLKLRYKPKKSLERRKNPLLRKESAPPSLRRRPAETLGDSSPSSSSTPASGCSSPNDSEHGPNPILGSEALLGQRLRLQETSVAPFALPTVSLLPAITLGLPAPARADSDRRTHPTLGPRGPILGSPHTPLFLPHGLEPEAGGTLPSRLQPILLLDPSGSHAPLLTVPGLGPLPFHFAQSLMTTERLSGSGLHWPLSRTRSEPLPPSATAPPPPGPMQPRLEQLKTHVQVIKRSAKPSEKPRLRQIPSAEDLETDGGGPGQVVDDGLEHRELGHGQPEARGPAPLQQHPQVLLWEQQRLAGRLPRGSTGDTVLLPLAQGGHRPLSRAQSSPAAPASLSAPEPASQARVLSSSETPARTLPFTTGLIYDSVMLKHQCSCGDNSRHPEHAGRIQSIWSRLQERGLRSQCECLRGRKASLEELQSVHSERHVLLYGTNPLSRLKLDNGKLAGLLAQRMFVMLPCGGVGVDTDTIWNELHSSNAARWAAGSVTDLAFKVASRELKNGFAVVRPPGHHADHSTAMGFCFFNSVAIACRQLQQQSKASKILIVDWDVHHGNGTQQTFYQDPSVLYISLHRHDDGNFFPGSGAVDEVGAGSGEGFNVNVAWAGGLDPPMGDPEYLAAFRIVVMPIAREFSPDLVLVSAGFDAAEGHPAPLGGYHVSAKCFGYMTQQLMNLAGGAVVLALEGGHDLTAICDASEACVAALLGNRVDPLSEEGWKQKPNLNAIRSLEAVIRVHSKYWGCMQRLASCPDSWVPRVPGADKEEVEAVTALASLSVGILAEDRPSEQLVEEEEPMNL
inactive: [1] 0.051 | volasertib 0.01 | [2] 0.007 | epoxomicin 0.016 | [3] -0.031 | [4] -0.058 | [5] 0.059 | rosiglitazone 0.011 | [6] -0.053 | [7] -0.123

FYB1 isoform 3 (UniProt O15117)
inactive: [1] -0.018 | volasertib -0.201 | [2] 0.263 | epoxomicin 0.052 | [3] -0.057 | [4] -0.008 | [5] 0.019 | rosiglitazone 0.115 | [6] -0.068 | [7] -0.246

FRA10AC1 isoform 3 (UniProt Q70Z53)
active: volasertib -0.613
inactive: [1] -0.086 | [2] -0.034 | epoxomicin 0.041 | [3] -0.058 | [4] 0.025 | [5] -0.013 | rosiglitazone 0.115 | [6] 0.093 | [7] 0.057

HS1BP3 (UniProt Q53T59)
active: volasertib -0.343
inactive: [1] -0.038 | [2] 0.073 | epoxomicin 0.056 | [3] -0.043 | [5] 0.012 | rosiglitazone 0.07 | [6] -0.041

GBA2 (UniProt Q9HCG7)
inactive: [1] 0 | [2] -0.082 | epoxomicin -0.062 | [3] -0.075 | [5] 0.027 | rosiglitazone -0.07 | [6] -0.085
active: volasertib 0.308

HSPA8 (UniProt E9PN89)
inactive: [1] 0.167 | volasertib 0.114 | [2] -0.205 | epoxomicin -0.278 | [3] -0.127 | [4] 0.178 | [5] -0.139 | rosiglitazone 0.049 | [7] -0.154

HNRNPUL1 (UniProt Q9BUJ2)
Chain of UniProt Q9BUJ2 (Q9BUJ2 whole entry, looked up): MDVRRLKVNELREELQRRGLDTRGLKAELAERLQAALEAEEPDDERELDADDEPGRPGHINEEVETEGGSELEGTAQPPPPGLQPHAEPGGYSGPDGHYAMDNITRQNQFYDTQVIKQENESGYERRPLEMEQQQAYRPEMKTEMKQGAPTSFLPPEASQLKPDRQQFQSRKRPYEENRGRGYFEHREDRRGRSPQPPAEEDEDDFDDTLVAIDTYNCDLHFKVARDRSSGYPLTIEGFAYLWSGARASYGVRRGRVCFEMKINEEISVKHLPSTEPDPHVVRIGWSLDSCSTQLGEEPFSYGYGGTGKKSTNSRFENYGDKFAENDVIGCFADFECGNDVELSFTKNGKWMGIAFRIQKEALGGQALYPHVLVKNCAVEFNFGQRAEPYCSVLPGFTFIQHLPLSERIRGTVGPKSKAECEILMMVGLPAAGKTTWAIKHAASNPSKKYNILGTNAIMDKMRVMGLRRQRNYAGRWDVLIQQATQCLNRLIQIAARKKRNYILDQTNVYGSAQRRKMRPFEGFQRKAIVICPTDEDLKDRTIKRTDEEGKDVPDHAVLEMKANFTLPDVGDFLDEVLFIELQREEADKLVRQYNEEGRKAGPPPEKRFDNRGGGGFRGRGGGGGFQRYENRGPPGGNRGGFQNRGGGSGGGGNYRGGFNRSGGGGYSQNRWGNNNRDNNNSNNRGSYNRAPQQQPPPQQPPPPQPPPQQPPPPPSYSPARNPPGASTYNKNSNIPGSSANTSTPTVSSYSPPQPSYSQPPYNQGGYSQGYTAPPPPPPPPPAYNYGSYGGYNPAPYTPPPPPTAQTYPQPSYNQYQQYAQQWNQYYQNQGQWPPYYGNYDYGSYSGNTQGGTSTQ
inactive: [1] 0.051 | volasertib -0.069 | [2] 0.014 | epoxomicin 0.019 | [3] -0.029 | [4] 0.004 | [5] 0.013 | rosiglitazone -0.001 | [6] 0.099 | [7] 0.031

HECTD1 (UniProt Q9ULT8)
inactive: [1] 0.107 | volasertib -0.221 | [2] 0.063 | epoxomicin 0.012 | [3] -0.041 | [4] 0 | [5] 0.016 | rosiglitazone 0.056 | [6] 0.17 | [7] -0.054

GPX4 (UniProt P36969)
inactive: [1] 0.019 | volasertib 0.016 | [2] 0.012 | epoxomicin 0.021 | [3] 0.001 | [4] -0.025 | [5] 0.009 | rosiglitazone -0.012 | [6] -0.061 | [7] 0.067

GAPVD1 isoform 6 (UniProt Q14C86)
active: volasertib -0.585
inactive: [1] -0.12 | [2] 0.034 | epoxomicin -0.015 | [3] -0.061 | [4] -0.016 | [5] 0.038 | rosiglitazone 0.034 | [6] 0.083 | [7] -0.197

GUK1 isoform 2 (UniProt Q16774)
inactive: [1] -0.116 | volasertib 0.081 | [2] 0.097 | epoxomicin 0.12 | [3] -0.151 | [4] -0.167 | [5] 0.049 | rosiglitazone 0.158 | [6] 0 | [7] 0.071

HBZ, A0A494C057
inactive: [1] 0.203 | [2] -0.079 | [3] -0.008 | rosiglitazone -0.188

FBXO9 (UniProt Q9UK97)
active: volasertib -0.545
inactive: [1] -0.17 | [2] 0.06 | [3] 0.086 | [4] 0.009 | [5] 0.097 | rosiglitazone 0.07 | [6] 0.045 | [7] 0.203

FASTKD1 (UniProt Q53R41)
inactive: [1] -0.023 | [2] -0.088 | epoxomicin 0.155 | [3] -0.151 | [4] 0.051 | [5] 0.064 | rosiglitazone 0.014 | [6] 0.072 | [7] -0.188

GREB1 (UniProt Q4ZG55)
inactive: epoxomicin -0.081 | [3] -0.108 | [5] -0.095

FCF1 (UniProt Q9Y324)
inactive: [1] 0.095 | volasertib 0.108 | epoxomicin -0.003 | [4] 0.134 | [5] -0.041 | [6] 0.107 | [7] 0.219

FGG (UniProt P02679)
Chain of UniProt P02679 (P02679 whole entry, looked up): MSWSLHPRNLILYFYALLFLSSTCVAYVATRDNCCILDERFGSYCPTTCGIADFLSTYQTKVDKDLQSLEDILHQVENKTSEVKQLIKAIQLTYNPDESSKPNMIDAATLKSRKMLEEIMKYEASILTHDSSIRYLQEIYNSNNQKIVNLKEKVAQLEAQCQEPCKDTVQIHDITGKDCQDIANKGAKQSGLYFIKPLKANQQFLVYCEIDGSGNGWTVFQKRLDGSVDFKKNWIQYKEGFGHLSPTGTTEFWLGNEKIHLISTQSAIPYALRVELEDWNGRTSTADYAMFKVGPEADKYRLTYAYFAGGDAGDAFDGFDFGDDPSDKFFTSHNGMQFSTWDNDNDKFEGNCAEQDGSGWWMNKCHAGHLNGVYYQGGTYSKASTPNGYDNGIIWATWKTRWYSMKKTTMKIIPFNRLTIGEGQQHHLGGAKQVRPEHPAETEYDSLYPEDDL
inactive: volasertib -0.042 | [4] 0.035 | [7] 0.137

FMR1 (UniProt Q06787)
inactive: [1] -0.068 | volasertib -0.173 | [3] 0.178 | [4] 0.088 | [7] 0.279

GOLGA6B (UniProt A6NDN3)
inactive: epoxomicin -0.061 | [3] 0.07 | [4] -0.185 | [5] 0.327 | rosiglitazone 0.084 | [7] 0.067
active: [2] -0.579

FAT2 (UniProt Q9NYQ8)
inactive: [1] 0.011 | volasertib 0.029 | epoxomicin -0.047 | [3] -0.183 | [4] -0.023 | [5] -0.06 | rosiglitazone -0.27 | [6] -0.023 | [7] 0.109

HDAC10 (UniProt Q969S8)
inactive: [1] -0.113 | volasertib -0.041 | [2] 0.028 | [3] -0.005 | [4] -0.179 | [5] 0.224 | rosiglitazone 0.12 | [6] -0.107 | [7] 0.055
